DRD3 agonist: qHTS of D3 Dopamine Receptor Agonist: qHTS | D3R DiscoveRx beta-arrestin cells, luminescence, 90 min | max activation, % | hit rate 0.58% among 410,000 | AID 652048, 2013; in the data active means max activation above about 30%; further: 0% is about no effect
Target sequence (P35462 whole entry, looked up): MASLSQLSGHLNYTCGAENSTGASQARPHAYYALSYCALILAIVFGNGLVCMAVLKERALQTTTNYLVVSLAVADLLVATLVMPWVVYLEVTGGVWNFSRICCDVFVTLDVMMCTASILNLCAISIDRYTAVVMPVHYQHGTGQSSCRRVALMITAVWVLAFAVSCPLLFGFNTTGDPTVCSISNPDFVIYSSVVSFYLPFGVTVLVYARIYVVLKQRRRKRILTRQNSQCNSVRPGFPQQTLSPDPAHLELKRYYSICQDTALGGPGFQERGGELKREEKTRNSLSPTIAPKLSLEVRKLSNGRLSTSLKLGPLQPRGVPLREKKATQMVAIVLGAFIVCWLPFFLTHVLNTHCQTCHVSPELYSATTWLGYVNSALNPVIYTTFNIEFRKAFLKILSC
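Agonist mode: compounds and dopamine controls were applied to plated cells for 90 min at 37 degrees C after an overnight attachment at 1500 cells/well. Luminescent read-out followed 30 - 60 minutes at room temperature with DiscoveRx detection reagent.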
D1 PAM: Potentiators of Human D1 Dopamine Receptor: qHTS | hit rate 0.036% among 360,000 | AID 504651, 2011 | potentiation, % at 10 µM | HEK293 TREx D1 cells, calcium flux, dopamine EC20 potentiation; in the data active means potentiation above about 30%; further: 0% is about no effect
D1 antagonist: Antagonist of Human D 1 Dopamine Receptor: qHTS | D(1A) dopamine receptor (Homo sapiens), P21728 | HEK293 TREx D1 cells, calcium flux, dopamine EC80; active compounds read low | activity change, negative = inhibition, % at 10 µM | hit rate 3.2% among 360,000; in the data active means activity change below about -30%; further: on the % scale 0 is the no-effect control and ±100 the full control effect
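Inducible Hek293 Trex D1 cells (tetracycline, overnight, 30 C). Calcium dye 30–90 min RT. Antagonist mode: EC80 dopamine added after 180 s compound read.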
D1 ag: Allosteric Agonists of the Human D1 Dopamine Receptor: qHTS; HEK293 T-REx D1 cells, calcium flux, agonist mode; activation, % at 2 µM; hit rate 1% among 360,000; in the data active means activation above about 30%; further: 0% is about no effect
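Agonism was scored from calcium flux recorded over 180 s (1 read/s) after pintool compound addition, following a 10-cycle baseline. Cells were inducible force-coupled HEK293 TREx D1, plated overnight at 30 C and loaded with no-wash calcium dye.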
DRD3 antagonist: qHTS of D3 Dopamine Receptor Antagonist: qHTS. hit rate 2.5% among 360,000. D3R cells, DiscoveRx beta-arrestin luminescence, antagonist mode; active compounds read low. max response, negative = inhibition, %. AID 652054, 2013. D(3) dopamine receptor (Homo sapiens), P35462; in the data active means max response below about -50%; further: on the % scale 0 is the no-effect control and ±100 the full control effect
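Cells expressing the human receptor were seeded at 1500 cells/well, incubated overnight at 37 degrees C in 5% CO2, then exposed to library compounds with dopamine controls for 90 minutes at 37 degrees C before luminescent detection.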
The depositor's hits bear a star; ? = inconclusive; nt = not tested or not shown. Most compounds without a hit are left out; they make up all but 6.1% or so of the library.

SMILES	DRD3 agonist	D1 PAM	D1 antagonist	D1 ag	DRD3 antagonist
COc1cccc(-c2ccc3c(N)c(C(=O)c4ccc(Cl)cc4)sc3n2)c1	-2	1	-7	98*	nt
Cc1nc2ccc(S(=O)(=O)NC(C(=O)N3CCN(c4cccc(Cl)c4)CC3)C(C)C)cc2s1 (centres undefined)	3	1	-22	0	nt
O=C(COC(=O)c1ccc(Cl)cc1)NC1CCCCCC1	0	nt	-18	5	1
COc1ccc(CC2(CO)CCN(Cc3ccc4nsnc4c3)CC2)cc1	-25	-6	4	4	-73*
O=C(NC1CC1)c1ccc(CSCc2ccccc2Cl)o1	3	-2	-4	2	9
COc1ccc(CCn2c(=N)c(C(=O)NC3CCCC3)cc3c(=O)n4ccccc4nc32)cc1	0	-3	-32*	0	7
CC(C)(C)c1ccc(C(=O)Nc2cc(-c3nc4ccccc4o3)ccc2Cl)cc1	1	-1	4	18	nt
COc1cc(Cl)c(C)cc1NC(=O)CCc1nc2cccnc2n1-c1ccccc1	-3	-1	8	0	nt
O=C(CCCN1CC=C(n2c(=O)[nH]c3ccccc32)CC1)c1ccc(F)cc1	-11	-3	-71*	7	-19
Cc1cccc(OCC(=O)N(Cc2ccc(C)o2)C2CCS(=O)(=O)C2)c1 (centres undefined)	0	-2	-20	3	1
CC1c2ccccc2CN1NC(=O)c1ccc(Cl)c(S(N)(=O)=O)c1 (centres undefined)	51*	nt	nt	nt	nt
CCOC(=O)CSc1nc2ccc(NC(=O)COc3ccccc3)cc2s1	-5	-2	-36*	10	nt
COc1ccc(/C=N/NC(=O)CCC(=O)Nc2ccccc2)cc1OC	-1	-1	2	1	?
O=c1[nH]c2ccc(NCc3ccc(-c4ccc(Br)cc4)o3)cc2[nH]1	21	-2	-7	0	nt

High-throughput results as filed in PubChem.
